The panel holds about 79,000 compounds, 15% with a hit somewhere; the sample as a whole holds those more often. A number with no mark means an inactive call. Activity calls are given as the source filed them. No stated cut-off is given here; in the data, active means growth inhibition above about 70%; inactive means the rest.
Legend:
[1] = NCI Yeast Anticancer Drug Screen. Data for the rad50 strain (AID 155);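 further: 0% = growth of vehicle-only cultures of the same strain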; conditions: S. cerevisiae rad50 strain growth inhibition; at 50.0 µM; active compounds read high
Summary of the method: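 Relative growth inhibition (compound vs vehicle) was measured in yeast with a defined repair-gene alteration.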

[2] = NCI Yeast Anticancer Drug Screen. Data for the mec2-1 strain (AID 157); conditions: S. cerevisiae mec2-1 strain, at 50.0 µM, active compounds read high
Summary of the method: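 Yeast mec2-1 mutant treated with compound. Readout: growth inhibition vs vehicle controls.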

[3] = NCI Yeast Anticancer Drug Screen. Data for the sgs1 mgt1 strain (AID 161);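 further: 0% = growth of cultures given vehicle only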; conditions: S. cerevisiae sgs1 mgt1 strain, at 50.0 µM, active compounds read high
Summary of the method: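 Inhibition of yeast growth, normalised to vehicle-treated controls, is reported for a strain bearing genetic alterations in DNA damage repair.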

[4] = NCI Yeast Anticancer Drug Screen. Data for the cln2 rad14 strain (AID 165);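 further: 0% = growth equal to vehicle treated cultures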; conditions: S. cerevisiae cln2 rad14 strain, at 50.0 µM, active compounds read high
Summary of the method: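 cln2 rad14 yeast strain; compound exposure; growth inhibition read vs vehicle controls.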

[5] = NCI Yeast Anticancer Drug Screen. Data for the bub3 strain (AID 167); conditions: S. cerevisiae bub3 mutant strain, at 50.0 µM, active compounds read high
Summary of the method: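 Screening used yeast with an engineered genetic alteration affecting cell cycle control. Compound-exposed cultures were compared with vehicle cultures, and reduced growth was taken as inhibition.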

[6] = NCI Yeast Anticancer Drug Screen. Data for the mlh1 rad18 strain (AID 175); conditions: S. cerevisiae mlh1 rad18 strain growth inhibition; at 50.0 µM; active compounds read high
Summary of the method: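 Yeast w/ defined DNA-repair lesions; compound exposure; growth vs vehicle controls → % inhibition.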

SMILES | growth inhibition [1] | growth inhibition [2] | growth inhibition [3] | growth inhibition [4] | growth inhibition [5] | growth inhibition [6]
Cc1ccc(NS(=O)(=O)c2ccc(F)cc2)cc1Cl | 99.7% (active) | 99.3% (active) | 99.7% (active) | 99.3% (active) | 99.6% (active) | 99.8% (active)
O=C(O)/C=C/c1ccccc1Cl | -9.7% | 10.1% | -1.3% | -25.8% | 0.8% | -9.9%
NC(=O)c1cccc(F)c1 | 13.8% | 5.3% | -10% | 10.2% | 2.1% | 14.9%
Cc1ccc(S(=O)(=O)Nc2nnc(CC(C)C)s2)cc1 | 36.2% | -6.45% | 35.2% | 28.1% | 40.9% | 35.9%
CC1(C)Nc2cc3c(cc2-n2cccc21)oc1ccccc13 | 17.3% | -3.55% | 39.5% | 45.6% | 30.4% | 27.4%
C=CS(=O)(=O)c1ccc(Nc2cc(S(=O)(=O)O)c(N)c3c2C(=O)c2ccccc2C3=O)cc1 | -20.2% | -30.9% | -4.1% | 2.9% | -19.3% | -36.1%
CC12CCC(O)CC1=CCC1C2CCC2(C)C(C(O)CC(O)(C(F)(F)F)C(F)(F)F)CCC12 (stereo unspecified) | 30.1% | 48% | 47.9% | 3.95% | 25.9% | 40.5%
C/C(=N/NC(=O)CC#N)c1ccccc1 | 25.2% | -0.5% | 16.7% | -20.6% | 27.7% | 0.4%
O=C1C(=O)C(c2ccccc2)(c2ccccc2)C(=O)N1c1ccccc1 | 29.6% | 13.2% | 0.9% | 49.6% | 16.4% | -6.7%
O=C(NCc1ccccc1)NCN1CCOCC1 | 20.7% | -0.85% | 5.15% | 0.45% | 5.65% | -11.3%
C=Cc1nnnn1C | 7.45% | 16.2% | -5.85% | 10.3% | 10.4% | 10.8%
O=[N+]([O-])c1ccc(Cl)cc1N/N=C/c1cccs1 | -46.1% | -40.2% | -40.8% | -9.5% | -30.8% | -31.8%
N#CN=CN1CCN(c2ccccc2)CC1 | 4.8% | -11.2% | -0.15% | -22.6% | -5.4% | -11.9%
Oc1c(Cl)cc(Cl)cc1C1Nc2ccccc2-n2cccc21 (stereo unspecified) | -5.2% | -11.8% | 0.4% | 8.95% | 9.25% | 8.2%
CC1CCOC(c2ccc(C(C)C)cc2)O1 (stereo unspecified) | 8.4% | -2.4% | 2.9% | -9.9% | 9.45% | -0.15%
Cc1ncc(CO)c(Nc2ccccc2)n1 | 1.85% | 5.8% | -0.25% | -25.5% | -4.8% | 8.4%
Cc1cccc(/C=C(\C#N)C(=O)c2ccccc2)c1 | -10.6% | 15.3% | -13.6% | 5.75% | -5.25% | 21.2%
Cc1[nH]c(=O)c2oc3cc4ccccc4cc3c2c1C(=O)O | -14.6% | -29.9% | -24.1% | -44.1% | -30.7% | -19.1%
CC(C)C(N=Cc1ccccc1O)C(=O)O (stereo unspecified) | -8.35% | -21.9% | -10.2% | -5.75% | -47.9% | -4.3%
Fc1ccc2c(c1)Nc1ccccc1S2 | -6.1% | -1.95% | 7.65% | -8.85% | -16% | -14.6%
c1ccc2c(c1)Nc1nsnc1N2 | 3.8% | -9.4% | -6% | 13.8% | 13.2% | 2.25%

SMILES | growth inhibition [1] | growth inhibition [2] | growth inhibition [3] | growth inhibition [4] | growth inhibition [5] | growth inhibition [6]
COc1ccc(C(O)c2ccc(C)cc2)cc1 (stereo unspecified) | -14.1% | -4.2% | -43% | -27.6% | -27.4% | -17.3%
O=C(O)C(=O)C(=O)O | -23% | -41.8% | -9.65% | -10.1% | -1.45% | -5.45%
Cc1nc(N)[nH]c(=O)c1CCCN=Cc1ccc([N+](=O)[O-])cc1 | 4.3% | 6% | 14.4% | 7.7% | 31.6% | 29.9%
CC(=O)NCCc1ccc2c(c1)[nH]c1ccccc12 | -1.9% | -36% | -8.75% | 12.6% | -17.1% | -8.05%
O=S(=O)(Nc1ncccn1)c1ccc(N=NSC2=NC=NC3=NC=NC32)cc1 (stereo unspecified) | 21.3% | 17.4% | 20.5% | 4% | 0.05% | 11.8%
O=C(O)c1ccc2c(c1C(=O)O)C(=O)OC2(c1ccc(O)cc1)c1ccc(O)cc1 | -14.8% | 11.7% | -21.6% | -21.8% | -10.9% | 4.85%
Cc1cc2c(cc1C)NS(=O)(=O)N2 | 18.4% | 10.4% | 7.25% | -21.7% | 4.9% | 7.35%
Cc1c(-c2ccccc2)c2ccccc2n1C | 38.1% | 8.55% | 10.4% | 20.3% | 20.6% | 22.5%
C/C(=N\NC(=O)c1cc(C)nc2ccc(Br)cc12)c1ccccc1O | 71.1% (active) | 63% | 79.8% (active) | 48.3% | 7.3% | 72.5% (active)
Cc1ccc(C(=O)NNC(=O)c2ccc3ccccc3c2)cc1 | -15.4% | -19.4% | 7% | 10.2% | -16.6% | -12.9%
C=CCOC(=O)Nc1ccc(S(=O)(=O)N(CCC)CCC)cc1 | -13.3% | -33% | 32% | -23.4% | -14.7% | -17.2%
CCCCCCCCNC=O | 26.1% | 11.1% | 9.45% | 1.1% | 13.1% | 20.8%
CCCCCCCC(=O)OCC(COC(=O)CCCCCCC)OC(=O)CCCCCCC | 40.8% | 3.6% | 1.6% | -33.5% | 9.55% | 27.1%
O=[N+]([O-])C(/C=C(\Cl)[N+](=O)[O-])=C1Nc2ccccc2N1 | 29.9% | 45.1% | 57.2% | 19.4% | 21.1% | 50.5%
CC[n+]1c(-c2ccccc2)c2cc(NCCCN)ccc2c2ccc(N)cc21 | 33% | 15.8% | 8.8% | 6.3% | 3.75% | 40.5%
CC(C)(C)C1CCC2c3c([nH]c4ccccc34)C3C(=O)N(c4ccccc4[N+](=O)[O-])C(=O)C3C2C1 (stereo unspecified) | -16.9% | -24.1% | -18.6% | 4.8% | -15.3% | -26.6%
O=C(O)CCc1c[nH]c2ccccc12 | 10.2% | 1.15% | 31.8% | -55.4% | -7.95% | 18.5%
Nc1nc(Cl)nc(Cl)c1N | -21.9% | 7.1% | -17.3% | -23.4% | -8.95% | -2.95%
Brc1cc(Br)cc(-c2nnc(-c3cccc4ccccc34)o2)c1 | -14.1% | -16.4% | 0.25% | 24.1% | 10.2% | -4.65%
CC(=O)NNc1nc(C)c(C(=O)NNC(=O)C(=O)Nc2cccc(C(C)=O)c2)s1 | 7.3% | 0.5% | -23.1% | 36.5% | 0.85% | -12.3%

Source: PubChem BioAssay (NCI)
